# An excerpt weighted towards active compounds, which were near 4.1% of everything screened.
# ssDAF-12 act – S. stercoralis DAF-12 nuclear receptor activators, primary screen, cell-based, luminescence, HEK293, GRIP1 co-expression, lit1-tk-luc. Nuclear hormone receptor DAF-12 (Strongyloides stercoralis). HEK293 ssDAF-12/GRIP1 lit1-tk-luc reporter; % of 3 µM dafachronic acid response. activation, % at 6.8 µM. hit rate 1% among 370,000. AID 652126, 2013;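 active = activation above the mean over all tested compounds plus 3 SD, cut at about 0.9% in these data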;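 note: 0% = DMSO-only wells and 100% = 3 µM delta7-dafachronic acid wells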
# DAX1 inh-1 – DAX1 (NR0B1) inhibitors, primary screen, cell-based, HEK293, Gal4-DAX1, luciferase luminescence. Nuclear receptor subfamily 0 group B member 1 (Homo sapiens), P51843. HEK293 Gal4-DAX1 luciferase reporter. inhibition, % at 6.75 µM. hit rate 0.99% among 340,000;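 active = inhibition above the mean over all tested compounds plus 3 SD, cut at about 4.2% in these data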;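 note: 0% = DAX1-transfected cells with DMSO and 100% = empty-vector control cells with DMSO; inhibition shows as a rise in luminescence from relieved DAX1 repression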
# hcDAF12 agonist – H. contortus DAF-12 nuclear receptor activators, primary screen, cell-based, luminescence, HEK293, lit1-tk-luc reporter; HEK293 hcDAF-12 lit1-tk-luc reporter; 0% DMSO, 100% Δ7-dafachronic acid; activation, % at 6.8 µM; hit rate 1.4% among 370,000; AID 652067, 2013;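 active = activation above the mean of all tested compounds plus 3 SD, cut at about 5.5% in these data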;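 note: 100% = response to 3 µM Δ7-dafachronic acid high control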
# hgDAF12 agonist – H. glycines DAF-12 receptor agonists, primary screen, cell-based, luminescence, HEK293, GAL4 fusion, UAS-luciferase; HEK293 GAL4-hgDAF12 UAS-luciferase reporter, agonist luminescence; normalized to butyrate control; hit rate 1.8% among 370,000; activation, % at 6.8 µM; Nuclear hormone receptor DAF-12 (Heterodera glycines), GAL4 fusion;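 active = activation above a cutoff set at the mean of all screened compounds plus 3 SD, cut at about 10% in these data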;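 note: 0% = DMSO wells and 100% = sodium butyrate wells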
# DAX1 inh-2 – DAX1 (NR0B1) inhibitors on StAR promoter, primary screen, cell-based, luminescence, SF-1 (NR5A1), full-length DAX-1; inhibition, % at 6.8 µM; AID 652010, 2013; HEK293T StAR-luciferase reporter, SF-1/DAX-1 repression relief; hit rate 1.1% among 370,000;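 active = inhibition above the mean over all tested compounds plus 3 SD, cut at about 3.6% in these data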;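 note: 0% = DAX-1 cells with DMSO and 100% = cells lacking DAX-1 with DMSO; higher inhibition means more luminescence from relief of DAX-1 repression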
# DAX1 inh confirm – DAX1 (NR0B1) inhibitors relieving SF-1 repression, confirmation, cell-based, luminescence, HEK293T, full-length DAX-1, SF-1 activated StAR promoter; shares compounds with DAX1 inh-2; HEK293T StAR-promoter luciferase reporter, SF-1/DAX-1 repression; inhibition, % at 6.8 µM; hit rate 87% among 2,400; AID 652134, 2013;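 active = inhibition above the average of every tested compound plus 3 SD, cut at about 3.8% in these data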;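 note: 0% = DAX-1 cells with DMSO and 100% = no DAX-1 control cells with DMSO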
# SF1 mutant ctr – StAR reporter signal changes without DAX1, counter-screen for DAX1 inhibitor project, cell-based, luminescence, AF-2 mutant SF-1, transactivation | inhibition, % at 6.8 µM | shares compounds with DAX1 inh-2 | HEK293 StAR-luciferase, SF-1 AF2 mutant | hit rate 78% among 2,400;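 active = inhibition above the mean of all tested compounds plus 3 SD, cut at about 3% in these data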;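 note: 0% = DAX-1 transfected cells with DMSO and 100% = cells without DAX-1 with DMSO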
# LXR ag – LXR agonists, Gal4 luciferase reporter, confirmation, counter-screen for hcDAF-12 agonist project, cell-based, luminescence, HEK293, H. contortus campaign | shares compounds with hcDAF12 agonist | HEK293 Gal4-LXR tk-luc reporter, 24 h; normalized: DMSO 0%, positive control 100% | AID 743027, 2013 | 3,400 tested, under 10 active | activation, % at 6.8 µM;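 active = mean percent activation of the reporter above a cutoff set as the average over tested compounds plus their standard deviation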
# Target sequence (P55055 whole entry, looked up, the tested form may be a part): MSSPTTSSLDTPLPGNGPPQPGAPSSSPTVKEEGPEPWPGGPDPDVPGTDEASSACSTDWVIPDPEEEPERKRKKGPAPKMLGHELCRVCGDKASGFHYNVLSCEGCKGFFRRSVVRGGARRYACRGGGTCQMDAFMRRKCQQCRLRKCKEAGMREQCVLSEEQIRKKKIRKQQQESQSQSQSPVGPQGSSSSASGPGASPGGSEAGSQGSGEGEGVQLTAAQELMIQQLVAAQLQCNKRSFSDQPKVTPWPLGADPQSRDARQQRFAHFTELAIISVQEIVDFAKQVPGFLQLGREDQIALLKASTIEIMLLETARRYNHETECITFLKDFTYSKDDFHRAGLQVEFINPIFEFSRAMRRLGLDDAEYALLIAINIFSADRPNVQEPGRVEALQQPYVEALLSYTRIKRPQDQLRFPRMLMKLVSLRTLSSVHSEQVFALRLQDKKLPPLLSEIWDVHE
# hcDAF12 ag – H. contortus DAF-12 receptor agonists, confirmation, cell-based, luminescence, HEK293, lit1-tk-luc, triplicate. HEK293 hcDAF-12 lit1-tk-luc reporter; % of Δ7-dafachronic acid response. shares compounds with hcDAF12 agonist. hit rate 61% among 3,400. activation, % at 6.8 µM;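 active = mean activation across triplicate tests above the threshold derived from the earlier primary screen, cut at about 5.5% in these data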;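 note: 0% = DMSO only wells and 100% = 3 µM Δ7-dafachronic acid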
# * hit, by the source's call; . = not tested or not shown.
SMILES,ssDAF-12 act,DAX1 inh-1,hcDAF12 agonist,hgDAF12 agonist,DAX1 inh-2,DAX1 inh confirm,SF1 mutant ctr,LXR ag,hcDAF12 ag
Nc1ccn([C@@H]2O[C@H](C(=O)N[C@H]3c4ccccc4C[C@H]3O)[C@@H](O)[C@H]2O)c(=O)n1,-1,.,0,2,2,.,.,.,.
CCOC(=O)N1CCN(S(=O)(=O)c2ccc(C(=O)N(CCN(C)C)c3nc4ccc(Cl)cc4s3)cc2)CC1,-1,0,3,1,3,.,.,.,.
Cc1ccccc1-n1ncc2c1CC(C)(C)CC2NC(=O)CCC1=NNC(=O)CC1 (stereo not drawn),-1,1,0,0,0,.,.,.,.
O=C(NNC(=S)Nc1ccccc1)c1cccnc1,-1,0,0,3,5.1*,3.6*,5.6*,.,.
CC(C)C(=O)N1CCC1(C)C(=O)Nc1cccc(Oc2ccccc2)c1 (stereo not drawn),-2,.,0,3,-1,.,.,.,.
Nc1ccc(CSc2ccc(Cl)cc2)c(Cl)c1,0,3,3,11*,7.3*,13*,7.6*,.,.
O=C(NC1CCCCN(Cc2cccc(C(F)(F)F)c2)C1=O)c1ccc(Cl)c(Cl)c1 (stereo not drawn),-2,.,-2,-1,-1,.,.,.,.
O=c1[nH]c(COc2ccc(Cl)cc2Br)nc2ccccc12,0,2,8.7*,12*,7.1*,8.8*,8.9*,1,3
Cc1cc(C(=O)CSc2nnc(N)s2)c(C)n1Cc1cccs1,0,-4,6.7*,8,6.2*,16*,2,1,4
Cc1ccc2nc(-c3ccc(NC(=O)COC(=O)c4cncc(Br)c4)cc3)sc2c1,1.6*,3,9.5*,13*,5.7*,17*,7.5*,2,12*
O=C(CN1CCN(S(=O)(=O)c2ccc(Cl)cc2)CC1)NCC1(N2CCOCC2)CCCCC1,-1,0,-2,-1,4.7*,1,2,.,.
CCCCN1CCN(C(=O)Cn2c(=O)c3ccccc3n(CC)c2=O)CC1,-2,.,-1,-2,1,.,.,.,.
CCOC(=O)C1CCCN(C(=O)CCc2nnc(-c3ccc(C(C)=O)s3)o2)C1 (stereo not drawn),0,4,6.8*,13*,5.5*,5.8*,5.9*,1,6.1*
Cc1cc(C)c2nc(NC(=O)c3ccco3)sc2c1,1.0*,0,6.6*,10,19*,13*,3,2,9.2*
Cc1cc(-c2nc3ccccc3s2)ccc1N,3.1*,-3,15*,12*,6.7*,10*,3.1*,2,21*
COc1ccc(-c2oc3c(c2C#CC2(O)CCCCC2)C(OC)CCC3)cc1 (stereo not drawn),-1,.,-2,3,5.6*,-1,-1,.,.
